Reference: PubChem BioAssay (EPA / NIEHS)
Calls of active or inactive are those of the source. The calls were made as follows: active = hit-call score of the fitted dose curve at least 0.9, where 1 is the maximum; inactive = score below 0.9.

Experiment: ATG_M_19_CIS: Attagene CIS-FACTORIAL HepG2 Assay for M19 Transcription Factor (Internal Marker) (AID 2282939)
Details: HepG2 Attagene CIS-FACTORIAL M19 internal marker reporter; actives raise or lower the signal
Description: ATG_CIS is a cell-based, multiplexed-readout assay that uses HepG2, a human liver cell line, with measurements taken at 24 hours after chemical dosing in a 24-well plate.ATG_M_19_CIS is one of 52 assay component(s) measured or calculated from the ATG_CIS assay. It is designed to make measurements of mRNA induction, a form of inducible reporter, as detected with fluorescence intensity signals by Reverse transcription polymerase chain reaction (RT-PCR) and Capillary electrophoresis technology.Data from the assay component ATG_M_19_CIS was analyzed into 1 assay endpoint. This assay endpoint, ATG_M_19_CIS, was analyzed with bidirectional fitting relative to DMSO as the negative control and baseline of activity. Using a type of inducible reporter, measures of mRNA for gain or loss-of-signal activity can be used to understand the background control at the transcription factor-level as they relate to the gene . Furthermore, this assay endpoint can be referred to as a secondary readout, because this assay has produced multiple assay endpoints where this one serves a background control function. To generalize the intended target to other relatable targets, this assay endpoint is annotated to the background measurement intended target family, where the subfamily is internal marker.
Human liver HepG2 cells are transiently transfected with multiple reporter transcription units (MRTUs) in 6-well plates using FuGene 6 reagent (Roche; 3 ml FuGene/1 mg DNA). The MRTU constructs are regulated by a cis-regulating element (promoter). […] A major difference between the CIS and TRANS system is that in CIS activities of endogenous TFs are measured, whereas the TRANS assay evaluates changes in activities of exogenous, chimeric NR-Gal4 proteins. […] At the end of 24 hour incubation, total RNA was isolated using TriZol reagent (Invitrogen). The isolated RNA is then reverse-transcribed using oligo(dT) primer and Mo-MLV reverse transcriptase (Invitrogen) with DNAse I (Ambion) treatment for 30 min. The one-tenth of the produced cDNA was amplified by PCR using Taq DNA polymerase (Invitrogen) and two reporter sequence-specific primers. The PCR products were fluorescently labeled by primer extension with 6-arboxyfluorescein (6-FAM) 5'-labeled reporter sequence-specific primer (2 min at 95 C, 20 s at 68 C and 10 min at 72 C) and these products were digested with 5U of HpaI (New England Biolabs) for 2h at 37 C. The fragments were purified using Qiaquick PCR columns (Qiagen), analyzed on an ABI 3130xL genetic analyzer (Applied Biosystems) with peak positions identified by using a set of X-rhodamine (ROX)-labeled MapMarker1000 molecular weight standards (BioVentures). The raw capillary electrophoresis data was processed using Attagraph software (Attagene).

Row | Compound | outcome | AC50
1 | C1CNCCN1 | inactive | –
2 | Oc1ccccc1Cc1ccccc1O | inactive | –
3 | CC(=O)OC1CCCCC1C(C)(C)C (stereo not given) | inactive | –
4 | Cc1ccc([N+](=O)[O-])cc1N | inactive | –
5 | Cc1c(Cl)cccc1Cl | inactive | –
6 | CCCCCCCCCCCC(C)=O | inactive | –
7 | CCOC(=O)C1=NN(c2ccc(Cl)cc2Cl)C(C)(C(=O)OCC)C1 (stereo not given) | inactive | –
8 | O=C(O)CC(C(=O)O)S(=O)(=O)O (stereo not given) | inactive | –
9 | CCN1CCCC1=O | inactive | –
10 | CCCCC1CCC(=O)O1 (stereo not given) | inactive | –
11 | COC(=O)c1ccccc1C | inactive | –
12 | COc1ccc(-c2coc3cc(O)cc(O)c3c2=O)cc1 | inactive | –
13 | c1ccc2sc(SSN3CCOCC3)nc2c1 | inactive | –
14 | CC1C(C)(C)C2=C(C(=O)CCC2)C1(C)C (stereo not given) | inactive | –
15 | O=C(Nc1ccccc1)c1cc(Cl)ccc1O | inactive | –
16 | CC(=O)OC1CCCCC1 | inactive | –
17 | N=C1C=CC(=C(c2ccc(N)cc2)c2ccc(N)cc2)C=C1 | – | 100 µM (active)
18 | CC/C=C\C/C=C\C/C=C\CCCCCCCC(=O)OC | inactive | –
19 | C=CCCCCCCCCOC(C)=O | inactive | –
20 | CC1=CP(=O)(c2ccccc2)CC1 (stereo not given) | inactive | –

Row | Compound | outcome | AC50
21 | O=C1CCCN1C1CCCCC1 | inactive | –
22 | CC(C)(c1ccccc1)c1ccc(Nc2ccc(C(C)(C)c3ccccc3)cc2)cc1 | inactive | –
23 | CC(C)CCOCc1ccccc1 | inactive | –
24 | NC(=O)Nc1ccccc1 | inactive | –
25 | CC1=C(O)C(=O)C(C)O1 (stereo not given) | inactive | –
26 | O=C(Cl)c1c(Cl)c(Cl)c(C(=O)Cl)c(Cl)c1Cl | inactive | –
27 | Oc1c(Cl)cc(Cl)c(Cl)c1Cl | inactive | –
28 | c1ccc(Nc2cccc3ccccc23)cc1 | – | 47.9 µM (active)
29 | O=C(Oc1ccccc1)c1ccccc1C(=O)Oc1ccccc1 | inactive | –
30 | CCC1COC(=O)O1 (stereo not given) | inactive | –
31 | C=CCCCCCCCCO | inactive | –
32 | CC(C)=CCCC(C)=CC#N | inactive | –
33 | C=CCOC(=O)c1ccc(C(=O)OCC=C)c(C(=O)OCC=C)c1 | inactive | –
34 | CCN(CC)c1cccc(C)c1 | inactive | –
35 | CCOC(=O)c1ccccc1C | inactive | –
36 | CCCCOCC(C)O (stereo not given) | inactive | –
37 | CCCCCCOC(=O)CCCCC(=O)OCCCCCC | inactive | –
38 | CCCc1ccc(O)c(OC)c1 | inactive | –
39 | O=C(O)CCCC(=O)O | inactive | –
40 | CCCCCCCCCCCCCc1ccccc1 | inactive | –
